In PubChem BioAssay AID1845224 (National Center for Advancing Translational Sciences (NCATS), 2023):
Records with an inconclusive call do not appear. A number with no mark means an inactive call. The source made the active and inactive calls. The call rests on the fitted dose curve; in most records, active means well fitted curve in the direction sought with a large enough effect; inconclusive means small, poorly fitted or top-dose-only effect, or another doubt; inactive means no such curve, though single readings can be large or run the other way.

system: NanoLuc luciferase (engineered Oplophorus gracilirostris luciferase); assay: Confirmatory Nanoluciferase (NLuc) qHTS assay for identification of artifact compounds.; settings: secreted NLuc in S16 cell medium, luminescence, 5 min; series mostly up to 39 µM; activity change, negative = inhibition: at the top concentration
Excerpt: PI: Alexander Tropsha Ph.D. UNC Eshelman School of Pharmacy University of North Carolina, Chapel Hill, North Carolina Hits from high-throughput screening (HTS) of chemical libraries are often false positives due to their interference with the assay detection technology. In response to this problem, we generated the largest publicly available library of chemical liabilities and developed a free webtool to predict HTS artifacts, both of which are described herein. More specifically, we generated, curated, and integrated HTS datasets for thiol reactivity, redox activity, and luciferase (firefly and nano) activity. Using these curated datasets, we developed and validated several Quantitative Structure-Interference Relationship (QSIR) models to predict nuisance behavior. […] These models were employed for virtual profiling of the National Center for Advancing Translational Science's (NCATS) in-house library, and 256 compounds for each assay were selected for the experimental validation of nuisance behavior. The BA for these external predictions ranged from 58 to 78% for compounds within the applicability domains of the models. […] The models developed in this study, along with aggregation models previously developed by our group (SCAM Detective) were implemented in "Liability Predictor," an online tool which may be used as part of chemical library design or for triaging HTS hits. Both the models and the curated datasets are publicly available at https://liability.mml.unc.edu/.
PROTOCOL TABLE SEQUENCE No. (e.g., 1, 2, 3, etc.); PARAMETER (e.g., Cells, Incubation, Reagent, etc.); VALUE; DESCRIPTION. 1; Reagent; 2 uL; Nanoluciferase media. 2; Compounds and control; 16 nL; Kalypsis pin tool (Wako USA) equipped with a 1536-well pin head. 3; Incubation; 15 min. 4; Reagent; 2 uL; Luciferase enzyme. 5; Incubation; 5 min. 6; Detection; Luminescence, ViewLux microplate reader. NOTES (numbers refer to Sequence numbers above) 1. Medium was collected from the culture flasks of NLuc-expressing S16 cells (80% confluent) prior to cell plating, filtered through a 0.22um filter, and frozen at -20C prior to use. Media was diluted (1:55) and 2 uL was dispensed into all wells of a 1536-well assay plate (solid-bottom white plate; Greiner Bio One, Monroe, NC). 2. A Wako Pin-tool (Wako Automation, Richmond, VA) was used to transfer 16 nL of compounds (consisting of 7-plates in qHTS format, final concentration range 18.3 nM to 114 uM) or control Cilnidipine (final concentration range 623 nM to 80 uM). 3. 15 min. incubation at room temperature protected from light. 4. 2 uL of NLuc substrate (1:100 in Nano-Glo luciferase buffer; Nano-Glo luminescence assay, Promega, Madison, WI) was dispensed for a final assay volume of 4 uL. 5. Plates were centrifuged (121xg, 15 seconds) and incubated for 5 minutes. 6. Samples were read for luminescence on a ViewLux CCD imager (PerkinElmer). Data were normalized to no-enzyme (0% activity) and no-inhibitor (DMSO; 100%) controls and the resulting percent inhibition data were fitted to a 4-parameter Hill equation using NCATS in-house software.
Potency means the concentration at half of the fitted maximal effect.

Row | SMILES | activity change, negative = inhibition | Potency
1 | COc1ccc(CC(=O)Nc2nc3c(s2)CCCC3)cc1 | -7.35% | –
2 | C[C@@H]1C[C@H]2[C@@H]3CCC4=CC(=O)C=C[C@]4(C)[C@@]3(F)[C@@H](O)C[C@]2(C)[C@@]1(O)C(=O)CO | -0.23% | –
3 | CC(C)C[C@H](NC(=O)[C@H](Cc1ccccc1)NC(=O)CNC(=O)CNC(=O)[C@@H](N)Cc1ccc(O)cc1)C(=O)N[C@@H](CCCN=C(N)N)C(=O)N[C@@H](CCCN=C(N)N)C(=O)N[C@@H](CCC(N)=O)C(=O)N[C@@H](Cc1ccccc1)C(=O)N[C@@H](CCCCN)C(=O)N[C@H](C(=O)N[C@H](C(=O)N[C@H](C(=O)O)[C@@H](C)O)C(C)C)C(C)C | 9.86% [at 4.32 µM] | –
4 | O=C(Nc1noc2ccccc12)c1c(F)cccc1F | -3.71% | –
5 | O=C(Nc1nnc(-c2ccco2)o1)c1ccc(Cl)c(Cl)c1 | 9.94% | –
6 | COc1ccc(NC(=O)c2csnn2)cc1Cl | -4.84% | –
7 | Cc1ccc2[nH]c(CSc3nnc(C)s3)cc(=O)c2c1 | -2.56% | –
8 | CCCS(=O)(=O)N1CC(=O)N(c2cc(C)cc(C)c2)C(C)(C(=O)NC2CCCCCC2)C1 (stereo not given) | -15.1% | –
9 | N#Cc1cccc(-c2ccc(NC(=O)c3cccs3)cn2)c1 | -9.86% | –
10 | O=C(OCC#CCSc1nnc(-c2ccc3ccccc3c2)o1)c1ccsc1 | -10.1% | –
11 | CN1C(=O)Cc2cc(S(=O)(=O)NCc3ccccc3Cl)ccc21 | -10.4% | –
12 | OCC(O)C(O)C(OC1OC(CO)C(O)C(O)C1O)C(O)CO (stereo not given) | 4.48% | –
13 | CCOC(=O)c1c(C)[nH]c(CCC(=O)NCCCN2CCN(c3ccc(F)cc3)CC2)c1C | -5.53% | –
14 | COc1ccc(NC(=O)c2cnn3c(-c4ccccc4)cc(C)nc23)cc1 | -17.3% | –
15 | CN(C)C=O | 7.7% | –
16 | COc1ccc(CNC(=O)CCc2c(C)nc3c4cccnc4nn3c2C)cc1 | -5.25% | –
17 | COc1cc(O)c2c(c1)O[C@H](c1ccccc1)CC2=O | -5.83% | –
18 | COc1ccccc1/C=C/c1nc(C#N)c(NCCc2ccccc2)o1 | -17.7% | –
19 | Cc1ccc(-c2nnc(Nc3cccc(Br)c3)c3ccccc23)cc1S(=O)(=O)N1CCCCC1 | -0.839% | –
20 | CCOc1ccc(-c2cc(NC(=O)Nc3ccccc3Cl)c(C(=O)OC)s2)cc1 | -5.11% | –

Row | SMILES | activity change, negative = inhibition | Potency
21 | COc1cccc(CNS(=O)(=O)c2cnc(N)nc2)c1 | -4.95% | –
22 | C[C@H](CCC(=O)O)[C@H]1CCC2C3CC[C@@H]4C[C@H](O)CC[C@]4(C)C3CC[C@@]21C (stereo not given in full) | -6.93% | –
23 | O=S(=O)(Nc1cccc2cccnc12)c1ccccc1 | -9.29% | –
24 | Cc1ccc(C(=O)Nc2onc3c2CCCC3)cc1 | -8.25% | –
25 | Cc1ccc(CNc2ncnc3onc(-c4ccc(F)cc4)c23)cc1 | -15.1% | –
26 | CCC(C(=O)NCc1cc(OC)ccc1OC)n1nc(C)c2sc3ccccc3c2c1=O (stereo not given) | -11.2% | –
27 | COc1ccc(C2Nc3ccccc3C(=O)N2CC(C)(C)C)cc1COc1ccc(NC(C)=O)cc1 (stereo not given) | -8.01% | –
28 | COC(=O)c1c(NC(=O)c2nc(SCc3cccc(C)c3)ncc2Cl)sc2c1CCCC2 | -4.52% | –
29 | CC(=O)Nc1ccc(Nc2nc3ccc(C)cc3n3nnnc23)cc1 | 1.1% | –
30 | CCCNC(=O)N1CCCN(S(=O)(=O)c2ccc3c(ccn3CC)c2)CC1 | -1.42% | –
31 | C[C@@H]1O[C@@H](O[C@@H]2[C@@H](O)[C@H](OCCc3ccc(O)c(O)c3)O[C@H](CO[C@@H]3O[C@H](CO)[C@@H](O)[C@H](O)[C@H]3O)[C@H]2OC(=O)/C=C/c2ccc(O)c(O)c2)[C@H](O)[C@H](O)[C@H]1O | 2.01% | –
32 | Fc1ccc(-c2cc(-c3nc(-c4ccc(Cl)cc4)no3)[nH]n2)cc1 | -0.152% | –
33 | Cc1c(NC(=O)C(C)(C)C)cccc1-c1nc2ccccc2s1 | -11.2% | –
34 | CCc1cccc(NC(=O)Cn2c(=O)n3nc(-c4cccc(F)c4)nc3c3ccccc32)c1 | -14.1% | –
35 | CCOC(=O)N1CCN(S(=O)(=O)N2CCCC(C(=O)NCc3cccc(OC)c3)C2)CC1 (stereo not given) | -6.38% | –
36 | COc1ccc(C2=Nn3c(nnc3-c3cccc(OC)c3)SC2)cc1 | -1.18% | –
37 | COc1ccc(CCNC(=O)Cn2cc(C(=O)c3ccc(F)cc3)c(=O)c3ccc(C)nc32)cc1OC | -3.94% | –
38 | CCOc1ccc(CCNC(=O)c2cnc3c(-c4ccccc4)c(C)nn3c2C)cc1OCC | -1.56% | –
39 | O=C(CCS(=O)(=O)c1nc(-c2ccc3c(c2)OCO3)cc(C(F)(F)F)n1)Nc1ccccc1C(F)(F)F | – | 12.2 µM (active)
40 | COc1cccc(C(=O)Nc2ccccc2-c2nnc(-c3ccc(C(C)(C)C)cc3)o2)c1 | -10.1% | –
